# Pf growth 48h – inhibits P. falciparum growth in the first generation, 48 h | P. falciparum luciferase growth in erythrocytes, 48 h | hit rate 5.9% among 310,000 | Potency, µM (series often up to 28.7 µM), for the others: at the highest dose activity change, negative = inhibition, most hits filed as inhibitors; also: potency is read from the fitted curve at half-maximal effect; % is scaled to controls: 0 for no effect and ±100 for the full control effect
#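 Luciferase-expressing P. falciparum in infected erythrocytes (2% hematocrit, 0.1% parasitemia final) in RPMI 1640/0.5% Albumax were exposed to compound for 48 hours at 37 C, 5% CO2; growth read as luminescence.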
# HCV inh – blocks hepatitis C virus; Huh7.5.1 HCVcc-Cre infection, luciferase reporter, 44 h; Potency, µM (doses to about 41.8 µM), for the others: at the top dose activity change, negative = inhibition, actives largely listed as inhibitors; hit rate 3.4% among 340,000; also: potency is read from the fitted curve at half-maximal effect; % is scaled to controls: 0 for no effect and ±100 for the full control effect
#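 Luciferase read-out (15 sec integration) after a 15 min room-temperature substrate step quantifies HCVcc-Cre infection. Cells, 1,000 per well, had compound added 4 h post-plating, then virus at ~0.5 moi, and were cultured 44 h.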
# Pf growth 96h – P. falciparum growth inhibition at 96 hour, primary screen for plastid delayed-death inhibitors. hit rate 6.9% among 320,000. P. falciparum luciferase reporter growth, 96 h. Potency, µM (doses to about 28.7 µM), inactives show top-dose activity change, negative = inhibition, usual class: inhibitors. AID 504834; also: potency is read from the fitted curve at half-maximal effect; % is scaled to controls: 0 for no effect and ±100 for the full control effect
#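 Parasite growth measured via integrated firefly luciferase reporter in P. falciparum. Infected erythrocytes at 2% hematocrit, 0.05% parasitemia final were treated 96 hours at 37 C under 5% CO2, and luminescence was read.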
# CHX counter – counter-screen for Shiga toxin inhibitors: cycloheximide protein synthesis inhibition; hit rate 12% among 300,000; cell reporter, cycloheximide protein synthesis inhibition counterscreen; max response, %; in the data active = max response mostly above about 13%, no sharp cut-off; inactive = mostly below about 14%; also: read at 38.3 µM for the half of the compounds with a filed dose; 0% is about no effect
# HCMV antiviral – inhibitors of human cytomegalovirus | hit rate 4.5% among 410,000 | HFF cells, HCMV-luciferase reporter, 72 h; active compounds read low | AID 1259415 | activity change, negative = inhibition, % at 57.5 µM; in the data active = activity change below about -60%; inconclusive = no clear call, values can overlap the other calls; inactive = above about -39%; also: % is scaled to controls: 0 for no effect and ±100 for the full control effect
#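 Screen run at 2 compound doses on HFFs infected with reporter HCMV, MOI 1 PFU/cell. Luciferase activity from cell lysates at 72 h post infection gave inhibition relative to buffer-only and Salinomycin wells.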
# Shiga inhibitor – blocks Shiga toxin action in Vero cells; inhibition, % at 38.7 µM; Vero cells, Shiga toxin protein synthesis inhibition reporter; AID 2315; hit rate 9.2% among 290,000; in the data active = inhibition mostly above about 28%, no sharp cut-off; inactive = mostly below about 43%; also: 0% is about no effect
# Starred values were filed as active, the others as inactive; i = inactive; ? = inconclusive; nt = no result shown; + = active, no number; ! = a repeat was not active; [ ] = dose if it differs, or a comment. Sampled rows, rich in hits. Any-hit rate of the full collection: about 21%. Unless noted, calls follow the shape of the dose curve; as a rule, active = well fitted inhibition curve with a large enough effect; inconclusive = small, poorly fitted or top-dose-only effect, or another doubt; inactive = no such curve, though single readings can be large or run the other way.
SMILES,Pf growth 48h,HCV inh,Pf growth 96h,CHX counter,HCMV antiviral,Shiga inhibitor
CCN(CC(=O)NCc1cccs1)C(=O)c1ccc(S(=O)(=O)N(CC)c2ccccc2)cc1,?,-11%,-29%,nt,-17,nt
COc1ccc(OC)c(/C=C2\SC(=S)N(C(C(=O)O)c3ccccc3)C2=O)c1 (stereo unspecified),?,10%,-17%,5,9,1
CC(C)OC(=O)CCC(=O)Nc1nc2ccccc2s1,nt,-22%,-16%,13,16,31
CCn1nnnc1SCC(=O)c1cccc(OC)c1,9%,-6%,13%,19*,-25,14
COc1ccc(S(=O)(=O)CCC(=O)N2CCN(c3ccc([N+](=O)[O-])cc3)CC2)cc1,?,?,15%,3,?,-4
Cc1occc1C(=O)OCC(=O)Nc1ccc(F)cc1,76%,-10%,101%,36*,22,75
CCOC(=O)N1CCN(C(=O)CCNS(=O)(=O)c2ccc3c(c2)c(=O)n(C)c(=O)n3C)CC1,-17%,2%,15%,-4,-22,2
COC(=O)c1[nH]c2ccc(Cl)cc2c1NC(=O)Oc1ccccc1,133%,-18%,275%,40*,27,56*
Cc1ccc(NC(=O)CSc2nc(=O)n(Cc3ccccn3)c3c2CCC3)cc1F,nt,nt,nt,nt,-36,nt
O=c1cc(-c2ccccc2)[nH]c2ccc(Cl)cc12,nt,nt,nt,44*,nt,+
COc1cc(Cl)c(C)cc1NC(=O)c1ccc2c(c1)OCO2,-3%,0%,?,5,89,26
C[C@H](NS(=O)(=O)c1ccccc1)C(=O)OCC(=O)NC(=O)Nc1ccc2c(c1)OCCO2,56%,13%,43%,74*,105,86*
CCC[C@H](NC(C)=O)C(=O)N[C@H]1CC(=O)ONCCCC[C@@H](C(N)=O)NC(=O)[C@H](Cc2c[nH]c3ccccc23)NC(=O)[C@H](CCCN=C(N)N)NC(=O)[C@@H](Cc2ccc3ccccc3c2)NC(=O)[C@H](Cc2cnc[nH]2)NC1=O,nt,nt,nt,-5,nt,-12
COc1cccc(-c2cc(C(=O)N3CCN(C(=O)c4ccco4)CC3)on2)c1,3%,12%,?,-3,29,3
O=C(c1cc2ccccc2oc1=O)N(Cc1cccc(Cl)c1)C1CCS(=O)(=O)C1 (stereo unspecified),nt,nt,nt,nt,20,nt
COc1ccc(-c2ccc(-c3cc(=O)oc4cc(C)cc(C)c34)cc2)cc1,nt,nt,nt,24,nt,+
COc1ccc(S(=O)(=O)NCC(c2ccco2)N2CCc3ccccc32)cc1 (stereo unspecified),9.3µM*,2%,?,nt,4,nt
CCCNC(=O)c1ccc2c(c1)C1C3CCC(C3)C1C(c1ccccc1)N2 (stereo unspecified),9.3µM*,?,nt,-5,?,-17
COc1ccccc1-c1ccc(=O)n(CC(=O)NC(C)(C)C)n1,46%,-1%,7.4µM*,-2,16,5
CN(C)C1CCN(CCCOc2ccc(-c3ccc(C#N)cc3)cc2)C1 (stereo unspecified),nt,nt,nt,31*,nt,2
Clc1cccc(OCCN2CCN(CCOc3cccc(Cl)c3)CC2)c1,3%,?,?,0,-96*,-13
CCC1(c2ccccc2)C(=O)N=C(N)N(C#N)C1=O (stereo unspecified),nt,16%,nt,nt,?,nt
Cc1cc(NC(=O)Nc2ccc(Cl)c(Cl)c2)n(-c2ccccc2)n1,3%,?,-24%,9,-29,21
Cc1ccc(C)c(/C=C(\C(=O)O)c2ccc(S(=O)(=O)N3CCCCC3)s2)c1,-8%,9%,8%,4,-9,9
CO[C@]1(NC(=O)[C@H](C(=O)O)c2ccc(O)cc2)C(=O)N2C(C(=O)O)=C(CSc3nnnn3C)CO[C@H]21,-5%[12.8 µM],nt,7%[12.8 µM],nt,nt,nt
SMILES,Pf growth 48h,HCV inh,Pf growth 96h,CHX counter,HCMV antiviral,Shiga inhibitor
O=[N+]([O-])c1cc(CN2CCOCC2)c2cccnc2c1O,4.1µM*,0%,-16%,10,nt,6
Cc1ccc(C2C(/C=C3/SC(=S)NC3=O)=C(c3cccs3)Oc3ccccc32)cc1 (stereo unspecified),nt,?,9.3µM*,-3,-61*,-7
Cc1c(C(=O)OCc2nc3ccsc3c(=O)[nH]2)oc2ccccc12,-3%,14%,-6%,nt,3,nt
O=C(NNC(=O)c1cc(Cl)ccc1O)c1ccc(NS(=O)(=O)c2cccs2)cc1,-1%,-10%,17%,nt,-2,nt
O=S(c1ccccc1O)S(=O)c1ccccc1O (stereo unspecified),nt,10µM*,nt,nt,-26,nt
c1ccc(OCCSc2nc3ccccc3[nH]2)cc1,?,-9%,7.4µM*,26*,4,21*
Cc1ccc(CNC(=O)[C@@H](NC(=O)C2CCN(C(=O)[C@@H](N)CC(C)C)CC2)C(C)C)cc1,2%,26%,-9%,-4,0,-12
CC(=O)O/N=C/c1c(N2CCOCC2)n(C)c2ccccc12,3.7µM*,?,3.7µM*,0,-93*,-3
Cc1cc(-c2ccccc2)n(-c2ccccc2)n1,39%,-10%,12%,40*,-5,94*
Cc1c(C(=O)NCc2cccs2)oc2ccccc12,16%,21%,nt,19*,26,30*
Cc1cccc(-c2nc(N)nc(N)n2)c1,88%,-1%,120%,34*,93,48
COc1ccc(N(C(=O)COc2c(C)cccc2C)S(=O)(=O)c2ccc(Cl)cc2)cc1,nt,nt,nt,nt,-10,nt
CCN(CC)S(=O)(=O)c1ccc(NC2c3ccccc3C(=O)N2c2ccc(C)cn2)cc1 (stereo unspecified),nt,14µM*,?,1,49,8
CCc1nnc(NC(=O)Cc2ccc(S(=O)(=O)N3CCCCC3)cc2)s1,12µM*,12%,12µM*,nt,-10,nt
CCCOC(=O)/C(=C\c1ccc([N+](=O)[O-])o1)NC(=O)c1ccccc1,?,14µM*,0.41µM*,6,-12,21
Cc1ccccc1CS(=O)(=O)c1snnc1C,2%,17%,-1%,-4,-28,-15
COc1ccc(NC(=O)CN2CCN(C(=O)N3CCOCC3)CC2)cc1,12%,15%,2.3µM*,-7,15,-3
CCc1c(C)nc2cc(-c3ccccc3)[nH]n2c1=O,?,7%,?,34*,32,35*
COc1ccc(NC(=O)CN(C)S(=O)(=O)c2ccc3c(c2)CC(C)N3C(C)=O)c(OC)c1 (stereo unspecified),?,?,7.4µM*,2,-29,9
COc1ccccc1NC(=S)Nc1cccc2cnccc12,5%,10µM*,0%,-4,-79*,-3
CCOC(=O)c1sc(NC(=O)Cc2ccc(F)cc2)nc1C,-20%,29%,?,29*,-30,46
C#CCN(C)CCCOc1ccc(Cl)cc1Cl,33%,-5%,4%,27*,?,81*
N/C(=N\OC(=O)N1CCOCC1)c1ccccc1,6.6µM*,-19%,8.3µM*,23*,?,32
O=C1C(Cc2ccccc2)Nc2ncnc(N3CCOCC3)c2N1Cc1ccccc1 (stereo unspecified),nt,-6%,nt,nt,-101*!,nt
CCOC(=O)c1c(C)n2c3c(cc(C)cc13)CCC2,-3%,10µM*,44%,7,?,12
O=C1C[C@H](S(=O)(=O)c2ccccc2)[C@@H](/C=C/c2ccccc2)N1Cc1ccccc1,nt,nt,nt,nt,-4,nt
